# ADAM10 inh: inhibits human ADAM10; O14672; actives 0.62% (n = 370,000); recombinant ADAM10, EDANS/DABCYL FRET peptide cleavage, 3 h; AID 720582; inhibition, % at 7 µM;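 active means inhibition above a per-campaign cutoff equal to the mean of compounds falling between control-based bounds plus 3 SD, cut at about 20% in these data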
# GRIN3A LBD mod: NR3A (human) ligand-binding domain modulation. NR3A LBD differential scanning fluorimetry, Tm shift; 0% = protein alone, 100% = glycine-bound protein. Tm shift relative to glycine control, % at 25 µM. actives 2.5% (n = 340,000);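 active means melting temperature shift of at least 10% of the positive control shift, at one fixed dose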
# ADAM17 inh: inhibits human ADAM17; recombinant ADAM17, EDANS/DABCYL FRET peptide cleavage; inhibition, % at 6.95 µM; actives 0.83% (n = 370,000);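 active means inhibition above the mean of compounds lying between control limits plus 3 SD, set per campaign, cut at about 8.5% in these data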
# Target sequence (P78536 215-824 limits assumed): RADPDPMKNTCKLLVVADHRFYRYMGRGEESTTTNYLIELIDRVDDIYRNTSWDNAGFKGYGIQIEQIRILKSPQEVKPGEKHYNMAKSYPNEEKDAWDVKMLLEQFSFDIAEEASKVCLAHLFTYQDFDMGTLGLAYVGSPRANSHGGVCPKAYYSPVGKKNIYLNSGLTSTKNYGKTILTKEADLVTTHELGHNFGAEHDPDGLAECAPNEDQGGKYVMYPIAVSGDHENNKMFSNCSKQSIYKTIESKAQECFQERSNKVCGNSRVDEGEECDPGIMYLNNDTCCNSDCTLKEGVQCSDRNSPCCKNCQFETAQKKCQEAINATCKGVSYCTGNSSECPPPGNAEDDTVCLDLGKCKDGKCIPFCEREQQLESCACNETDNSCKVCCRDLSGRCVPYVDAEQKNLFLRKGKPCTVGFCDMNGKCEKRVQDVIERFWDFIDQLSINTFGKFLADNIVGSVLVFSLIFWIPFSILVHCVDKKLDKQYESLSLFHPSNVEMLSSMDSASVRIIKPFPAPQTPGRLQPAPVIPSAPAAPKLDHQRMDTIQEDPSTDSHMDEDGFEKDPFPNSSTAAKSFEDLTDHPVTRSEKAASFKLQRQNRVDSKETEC
# KLK7 zymogen act: activates the human kallikrein-7 zymogen; AID 652039; actives 0.9% (n = 370,000); purified proKLK7, EDANS-DABCYL substrate fluorescence; 100% is mature enzyme control, 0% vehicle; activation, % at 7 µM; P49862;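 active means activation above the mean of all tested compounds plus 3 SD, computed per campaign excluding outliers beyond control limits, cut at about 13% in these data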
# FAS-TE inh: inhibitors of human fatty acid synthase thioesterase domain | actives 0.67% (n = 360,000) | AID 602261 | recombinant FAS-TE, OMFH fluorogenic substrate, fluorescence endpoint | inhibition, % at 15 µM;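 active means compounds whose normalised, plate-corrected inhibition of enzyme fluorescence in the single-dose primary screen is 50% or more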
# proKLK7 act conf: confirmation of human kallikrein-7 zymogen activators. shares compounds with KLK7 zymogen act. purified proKLK7, EDANS-DABCYL substrate fluorescence; scaled: vehicle 0, mature enzyme 100. activation, % at 7 µM. actives 68% (n = 3,200);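 active means activation, as change over the incubation, above the mean of all tested compounds plus 3 SD, cut at about 13% in these data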
# EDANS-DABCYL int: optically interferes with EDANS-DABCYL signal, flagging KLK7 hits | activation, % at 7 µM | shares compounds with KLK7 zymogen act | actives 80% (n = 3,200) | AID 686952 | EDANS-DABCYL substrate fluorescence interference, no enzyme, 4 h; solvent 0%, active enzyme control 100%;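 active means activation above the all-compound mean plus 3 SD, ignoring values outside control-based bounds, cut at about 4.8% in these data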;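 further: value is the 4 h activation minus the activation read at time zero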
# K7 EDANS ctr: counter-screen for kallikrein-7 activators: EDANS-DABCYL interference, dose response; shares compounds with KLK7 zymogen act; EDANS-DABCYL peptide fluorescence interference, no enzyme; EC50, µM; actives 20% (n = 250); AID 720493;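 active means compounds that raise the fluorescence signal in this interference counterscreen, with EC50 at or below 10 µM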;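 further: intact quenched peptide substrate alone read at 355 nm excitation and 520 nm emission; signal is fluorescence gain from T0 to T4 after four hours at room temperature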
# Hits are given with their value; - = inactive; . = not tested or not shown; ! = not confirmed by another sample. In the library only some 4.6% were active in any assay of this set; here they are far more common.
SMILES,ADAM10 inh,GRIN3A LBD mod,ADAM17 inh,KLK7 zymogen act,FAS-TE inh,proKLK7 act conf,EDANS-DABCYL int,others
C=CCN(C(=O)[C@@H](C1CC1)[C@@H](O)c1ccc2ccccc2c1)c1ccccc1,-,.,-,-,.,.,.,
COc1cc2c(cc1OC)[C@](C)(c1ccccc1)C[C@@H]2NCC=C(C)C,-,.,-,-,.,.,.,
COc1cc2c(cc1OC)CN(C(=O)c1ccccc1C(=O)O)CC2,-,-,-,16.5,-,-,5.2,
CCN(C(=O)COC(=O)c1[nH]c(=O)[nH]c(=O)c1N)c1ccccc1,-,-,-,12.9,-,24.2,28.0,
CC(C)N(CCC(=O)c1ccc2ccccc2c1)Cc1ccccc1,-,-,-,14.4,-,14.8,17.9,
O=C(c1nc2nc(-c3cccs3)cc(C(F)(F)F)n2n1)N1CCN(Cc2ccccc2)CC1,-,-,-,26.4,-,-,-,
COC(=O)[C@]12C[C@H](CC(=O)N3CCCCC3)C(=O)N(Cc3ccc4c(c3)OCO4)C1=C[C@H](C(C)C)O[C@@H]2C1CC1,-,.,-,-,.,.,.,
CCOC(=O)c1sc(-c2cccs2)nc1C,-,-,-,-,-,.,.,
CC(C)CC(O)(CC(C)C)c1cn(C(=O)N(c2ccccc2)c2ccccc2)nn1,-,.,-,.,.,.,.,
O=C(NCc1ccc2c(c1)OCO2)c1cccc([N+](=O)[O-])c1,-,-,-,-,-,.,.,
N/C(=N\c1nc2ccccc2o1)NC(=O)c1ccccc1,-,-,-,-,-,.,.,
CCN(CC)CCCNc1cc(C(F)(F)F)c(C#N)c2nc3ccccc3n12,-,-,-,53,-,-,-,
COC(=O)[C@]12C[C@H](CC(=O)N3CCN(C(=O)C4CC4)CC3)C(=O)N(CCc3ccc(OC)c(OC)c3)C1=C[C@H](C(C)C)O[C@@H]2C1CC1,-,.,-,-,.,.,.,
C=CCOc1c2ccc(C(=O)NCc3ccccc3OC)cc2nn1C,-,-,-,14.0,-,-,14.6,
Cc1cccc(C=NNc2cc(C)c3cccc(C)c3n2)n1,-,.,-,-,.,.,.,
CCOC(=O)c1cc2c(=O)n3cccc(C)c3nc2n(CC2CCCO2)c1=NC(C)=O (stereo unspecified),-,-,-,15!,-,-,7.0,
COc1ccccc1-c1c(C)oc2c(CN3CCCCC3C)c(O)ccc2c1=O (stereo unspecified),-,-,-,53,-,66,69,
O=C(Cc1c[nH]c2ccccc12)Nc1ccc(Nc2ccncc2)cc1,-,.,-,-,.,.,.,
COC(=O)[C@H](Cc1ccccc1)NC(=O)[C@H]1C[C@@]2(N3CCCC3)c3ccccc3N(C(=O)OC(C)(C)C)[C@H]2N1C(=O)OC(C)(C)C,-,.,-,-,.,.,.,
Cc1cccn2c(=O)c3cc(C(=O)NCCN4CCOCC4)n(C)c3nc12,-,-,-,18.7,-,-,-,
O=C1c2ccccc2NC(c2ccco2)N1NS(=O)(=O)c1ccccc1 (stereo unspecified),-,-,-,14,-,-,4.8,
COc1ccc2c(c1)[C@@]1(OCCC=C[C@H]1C)C(=O)N2Cc1ccc(Br)cc1,-,.,-,-,.,.,.,
O=C(Cc1ccc(NC(=O)C2CCN(C(=O)C3CCCC3)CC2)cc1)Nc1cccc(C(=O)N2CCCC2)c1,-,.,-,-,.,.,.,
OCCCCc1nccc2c1[nH]c1ccccc12,-,12,-,36,-,29,37,
O=C(CNS(=O)(=O)c1cccs1)N1CCN(c2ncccn2)CC1,-,.,-,-,.,.,.,
SMILES,ADAM10 inh,GRIN3A LBD mod,ADAM17 inh,KLK7 zymogen act,FAS-TE inh,proKLK7 act conf,EDANS-DABCYL int,others
CN1CCC[C@H]1CCNc1ccc2c(=O)c3ccccc3n(C)c2c1,-,-,-,49,-,84,80,
CCN(CC)c1ccc2c(C)cc(=O)oc2c1,-,-,-,27,-,17,26,
CN(C)Cc1c(C(=O)N/N=C/c2cccc3ccccc23)nnn1-c1nonc1N,-,-,-,-,-,.,.,
CCC1(C)Cc2ccccc2-c2nc(NCCCO)[nH]c(=O)c21 (stereo unspecified),-,-,-,33,-,-,-,
CS(=O)(=O)c1cccc(C(=O)Nc2ccc(-c3nc4ccccc4[nH]3)cc2)c1,-,32,-,84,-,55,63,
CCC(CC)C(=O)Nc1ccc(-c2cn3cccnc3n2)cc1,-,-,-,61,-,66,64,
Cc1cc(=O)[nH]c2c(N=Nc3ccc(O)cc3)c(N)nn12,-,-,-,-,-,.,.,
Cc1ccc(/C=C2\CCOC2=O)cc1,-,.,-,-,-,.,.,
CCCC[C@H]1C2CC(OC(=O)Nc3cccc(F)c3)C(C2)[C@H]2CCCCN21 (stereo partly specified),-,.,-,-,.,.,.,
COc1ccc(-c2cc(=O)oc3cc(OC(=O)C4CCCCC4)c(Cl)cc23)cc1,-,-,-,64,-,64,37,K7 EDANS ctr=-
CCN(CC)CCNC(=O)c1cc2cc3ccc(OC)cc3nc2o1,-,-,-,23.9,-,76.3,84.2,
COc1ccc(-c2cc(C(F)F)n3ncc(C(=O)N4CCN(C)CC4)c3n2)cc1,-,-,-,15,-,-,-,
COCCN(CCOC)c1cc(C)c(C#N)c2nc3ccccc3n12,-,-,-,39,-,61,50,K7 EDANS ctr=-
Cc1ccc(NC(=O)CSCC(=O)OCc2cc(=O)oc3cc(O)ccc23)c(C)c1,-,.,-,468,-,288,306,
CCN(CC)CCCNc1cc(C)c(C#N)c2nc3ccccc3n12,-,.,-,69,-,38,40,
CNC(=O)COc1ccccc1C(=O)Nc1ccc2c(c1)oc1ccccc12,-,-,-,55,-,-,-,
S=c1nc[nH]c2c1[nH]c1ccccc12,-,-,-,-,-,.,.,
COC(=O)[C@H](C(C)C)N1Cc2nnn(Cc3ccccc3)c2-c2cc(F)ccc2S1(=O)=O,-,.,-,-,.,.,.,
O=C(NC1=NCCS1)c1sc2ccccc2c1Cl,-,-,-,-,-,.,.,
O=C(NCc1ccccc1)N1CCC(c2nc3ccc(Cl)cc3[nH]2)CC1,-,.,-,-,.,.,.,
